Test results from PubChem BioAssay.
Unmarked numbers belong to inactive results. For some assays here: Results with a measured potency or affinity are listed apart. Activity calls are given as the source filed them. Unless noted, the rule behind the calls is not given here.

Key:
[1] = antimalarial activity against Dd2 strain (AID 2302;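 active = growth inhibition above 50% at the single 2 µM test dose, taken to imply half-maximal potency below 2 µM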;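 note: 0% = DMSO untreated growth and 100% = chloroquine plus artemisinin killed control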); details: P. falciparum Dd2 in RBCs, LDH growth readout, 72 h; at 2 µM; stronger effect = higher value
[2] = human hepatoma cell viability loss – ATP luminescence, cytotoxicity control for P. falciparum antimalarial project, primary screen (AID 2303;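 active = inhibition above 50%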;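 note: 0% = DMSO wells and 100% = digitonin-killed cells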); details: HepG2 viability, 24-48 h, at 10 µM, stronger effect = higher value
[3] = target: L-lactate dehydrogenase (Plasmodium falciparum (isolate CDC / Honduras)) (UniProt Q27743); assay: PfLDH activity inhibition – cell lysate, 3D7 strain, counter-screen for P. falciparum growth inhibition project (AID 2304);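 note: 0% = vehicle and 100% = reference inhibitor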; details: P. falciparum 3D7 crude extract, LDH APAD/NBT absorbance; at 2 µM; stronger effect = higher value
[4] = inhibition of 3D7 malaria parasite growth – strain 3D7 (AID 2306);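 note: 0% = DMSO wells and 100% = chloroquine plus artemisinin control wells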; details: P. falciparum 3D7 erythrocytic growth, LDH absorbance, 72 h; at 2 µM; stronger effect = higher value
[5] = target: Calcium-dependent protein kinase 1 (Plasmodium falciparum (isolate 3D7)) (UniProt P62344); assay: PfCDPK1 kinase inhibitors, biochemical, TCAMS library (AID 1159585; cut-off not given, nearly all actives have IC50 up to about 0.98 µM;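 note: inhibitors leave more ATP so luminescence rises with inhibition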); details: recombinant PfCDPK1, Kinase-Glo ATP depletion luminescence
[6] = target: Plasmodium falciparum protein kinase 6 (PK6, PF3D7_1337100) (UniProt Q8IDW1); assay: PfPK6 kinase inhibitors, biochemical, TCAMS library (AID 1159586); details: recombinant PfPK6, Kinase-Glo ATP depletion luminescence
[7] = target: Protein kinase 7 (PK7), Plasmodium falciparum 3D7 (PF3D7_0213400) (UniProt Q7YTF7); assay: inhibition of Plasmodium PK7 catalytic activity – biochemical, TCAMS antimalarial set, Kinase-Glo luminescence (AID 1159587); details: recombinant PfPK7, Kinase-Glo ATP depletion luminescence
[8] = target: Calcium-dependent protein kinase 4 (Plasmodium falciparum (isolate 3D7)) (UniProt Q8IBS5); assay: PfCDPK4 kinase inhibitors, biochemical, TCAMS library (AID 1159588; cut-off not given, nearly all actives have IC50 up to about 0.91 µM); details: recombinant PfCDPK4, Kinase-Glo ATP depletion luminescence
Chain of Calcium-dependent protein kinase 4 (Plasmodium falciparum (isolate 3D7)) (Q8IBS5 whole entry, looked up): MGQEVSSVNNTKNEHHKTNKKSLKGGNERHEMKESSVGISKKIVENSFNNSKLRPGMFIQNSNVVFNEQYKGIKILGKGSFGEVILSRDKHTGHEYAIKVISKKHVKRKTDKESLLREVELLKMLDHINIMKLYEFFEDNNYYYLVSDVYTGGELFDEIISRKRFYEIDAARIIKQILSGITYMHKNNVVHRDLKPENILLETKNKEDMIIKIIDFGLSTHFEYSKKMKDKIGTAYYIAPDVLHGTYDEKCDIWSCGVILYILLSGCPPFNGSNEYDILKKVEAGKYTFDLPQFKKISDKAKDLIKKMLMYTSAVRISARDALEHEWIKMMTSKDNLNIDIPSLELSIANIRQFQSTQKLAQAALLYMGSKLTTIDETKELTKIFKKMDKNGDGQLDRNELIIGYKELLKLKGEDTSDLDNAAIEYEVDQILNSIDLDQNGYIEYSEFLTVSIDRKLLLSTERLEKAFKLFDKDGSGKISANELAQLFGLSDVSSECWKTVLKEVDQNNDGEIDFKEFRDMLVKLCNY

Chain of L-lactate dehydrogenase (Plasmodium falciparum (isolate CDC / Honduras)) (Q27743 whole entry, looked up): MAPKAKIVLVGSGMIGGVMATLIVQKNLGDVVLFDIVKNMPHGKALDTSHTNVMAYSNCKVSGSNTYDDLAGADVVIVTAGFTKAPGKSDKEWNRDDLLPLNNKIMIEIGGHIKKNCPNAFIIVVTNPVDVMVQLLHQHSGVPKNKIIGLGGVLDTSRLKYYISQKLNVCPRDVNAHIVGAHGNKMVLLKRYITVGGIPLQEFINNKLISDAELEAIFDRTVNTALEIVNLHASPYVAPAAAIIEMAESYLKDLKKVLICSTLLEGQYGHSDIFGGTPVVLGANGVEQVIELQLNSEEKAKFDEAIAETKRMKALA
Chain of Calcium-dependent protein kinase 1 (Plasmodium falciparum (isolate 3D7)) (P62344 whole entry, looked up): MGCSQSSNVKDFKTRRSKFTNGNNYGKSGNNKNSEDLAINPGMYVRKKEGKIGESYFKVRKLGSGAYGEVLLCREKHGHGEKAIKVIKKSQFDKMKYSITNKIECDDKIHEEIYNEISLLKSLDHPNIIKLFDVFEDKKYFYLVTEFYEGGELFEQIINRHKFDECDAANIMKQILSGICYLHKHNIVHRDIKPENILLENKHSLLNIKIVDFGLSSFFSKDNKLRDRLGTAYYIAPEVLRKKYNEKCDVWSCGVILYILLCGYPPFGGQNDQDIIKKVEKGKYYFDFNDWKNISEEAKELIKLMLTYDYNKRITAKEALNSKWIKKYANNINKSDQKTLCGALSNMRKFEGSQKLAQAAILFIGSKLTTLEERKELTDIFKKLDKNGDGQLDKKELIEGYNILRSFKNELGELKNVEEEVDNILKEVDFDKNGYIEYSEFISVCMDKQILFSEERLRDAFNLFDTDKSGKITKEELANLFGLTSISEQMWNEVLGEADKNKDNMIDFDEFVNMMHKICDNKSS
Chain of Protein kinase 7 (PK7), Plasmodium falciparum 3D7 (PF3D7_0213400) (Q7YTF7 1-343): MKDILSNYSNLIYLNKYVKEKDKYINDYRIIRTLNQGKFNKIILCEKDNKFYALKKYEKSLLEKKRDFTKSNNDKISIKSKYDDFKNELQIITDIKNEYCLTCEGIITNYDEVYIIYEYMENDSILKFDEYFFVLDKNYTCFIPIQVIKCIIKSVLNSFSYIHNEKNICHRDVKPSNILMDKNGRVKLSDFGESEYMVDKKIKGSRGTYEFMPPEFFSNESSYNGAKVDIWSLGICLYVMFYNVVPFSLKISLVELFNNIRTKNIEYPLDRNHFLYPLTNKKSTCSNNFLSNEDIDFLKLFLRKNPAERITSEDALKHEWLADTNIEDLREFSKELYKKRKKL
Chain of Plasmodium falciparum protein kinase 6 (PK6, PF3D7_1337100) (Q8IDW1 1-305): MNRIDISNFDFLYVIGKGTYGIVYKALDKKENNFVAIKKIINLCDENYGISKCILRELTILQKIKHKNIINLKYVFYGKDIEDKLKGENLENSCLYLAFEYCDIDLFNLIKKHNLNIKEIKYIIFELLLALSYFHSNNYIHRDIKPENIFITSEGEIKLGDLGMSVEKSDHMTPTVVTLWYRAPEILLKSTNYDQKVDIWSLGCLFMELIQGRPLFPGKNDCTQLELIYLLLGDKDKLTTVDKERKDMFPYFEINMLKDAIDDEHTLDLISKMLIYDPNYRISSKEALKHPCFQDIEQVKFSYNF

Structure (SMILES) | growth inhibition [1] | inhibition [2] | inhibition [3] [%] | growth inhibition [4] | outcome [5] | outcome [6] | outcome [7] | outcome [8]
CN(C)CCOc1ccnc2ccc(NC(=O)Cc3ccc(-c4ccncc4)c4ccccc34)cc12 | 100% (active) | 10% | -6 | 100% (active) | inactive | inactive | inactive | inactive
CC(C)(C)c1ccc(C(=O)N2CCC3(CC2)C(=O)N(CC(=O)NCC2CCCO2)CN3c2ccccc2)cc1 (stereo not given) | 100% (active) | 8% | 0 | 100% (active) | inactive | inactive | inactive | inactive
Cc1cccc2[nH]c(-c3ccc(-c4cccc(NC(=O)C(C)CN5CCN(C)CC5)c4)s3)nc12 (stereo not given) | 75% (active) | 11% | -6 | 97% (active) | inactive | inactive | inactive | inactive
COc1ccc(Oc2ccc(-c3c(C)[nH]c(C)cc3=O)cc2)cc1 | 88% (active) | -12% | -3 | 93% (active) | inactive | inactive | inactive | inactive
Cc1ccc(NC(=S)N2CCCN(CCCCCNC(=O)/C=C/c3ccc(Cl)c(Cl)c3)CC2)cc1Cl | 5% | 14% | 5 | 93% (active) | inactive | inactive | inactive | inactive
Fc1cccc(Cl)c1-c1nc(NCCC(c2ccccc2)c2ccccc2)no1 | 87% (active) | 4% | -3 | 99% (active) | inactive | inactive | inactive | inactive
CC(=O)Nc1ccc(C(=O)Nc2cccc(-c3ccc(-c4nc5ccc(F)cc5[nH]4)cc3)c2)cn1 | 99% (active) | 10% | -6 | 99% (active) | inactive | inactive | inactive | inactive
C=C[C@]1(C)C[C@@H](OC(=O)CNC[C@@H](O)CN2C[C@H](c3ccnc4ccc(OC)nc34)OC2=O)[C@]2(C)[C@H](C)CC[C@]3(CCC(=O)[C@H]32)[C@@H](C)[C@@H]1O | 82% (active) | 0% | -3 | 89% (active) | inactive | inactive | inactive | inactive
Cc1ccc2nc(C)cc(NN=Cc3ccc(Cl)cc3)c2c1 | 35% | -9% | 6 | 102% (active) | inactive | inactive | inactive | inactive
CC(C)(C)c1ccc(CNC(=O)/C=C/c2ccc(CNC3CCNCC3)cc2)cc1 | 21% | 6% | 1 | 96% (active) | inactive | inactive | inactive | inactive
NC1=NC(c2ccccc2)(c2ccccc2)C(=O)N1CC=Cc1ccccc1 | 70% (active) | 23% | -3 | 98% (active) | inactive | inactive | inactive | inactive
COc1cc(NCC(O)CNc2cc(OC)c3ccccc3n2)nc2ccccc12 | 93% (active) | 42% | 5 | 100% (active) | inactive | inactive | inactive | inactive
O=C(/C=C/c1cccc2c1OCO2)Nc1ccnc2ccncc12 | 35% | 17% | -4 | 90% (active) | inactive | inactive | inactive | inactive
NC(N)=Nc1nc(-c2cccc(NC(=O)CCCCCCCON3C(N)=NC(N)=NC34CCCCC4)c2)cs1 | 89% (active) | 1% | -8 | 96% (active) | inactive | inactive | inactive | inactive
Fc1ccc(CN2CCN(c3ncnc4cc(-c5ccccc5)sc34)CC2)cc1 | 82% (active) | 7% | 4 | 82% (active) | inactive | inactive | inactive | inactive
CC(=O)Nc1ncc(C(=O)Nc2cccc(-c3cccc(-c4nc5ccc(F)cc5[nH]4)c3)c2)s1 | 93% (active) | 27% | 5 | 101% (active) | inactive | inactive | inactive | inactive
CN(C)CCCNCc1cn(S(=O)(=O)c2ccccc2Cl)c2ccccc12 | 71% (active) | 20% | -6 | 92% (active) | inactive | inactive | inactive | inactive
CCCCC(=O)Nc1cc(=O)[nH]c2nc(-c3ccc(Cl)cc3)nn12 | 77% (active) | 1% | 0 | 89% (active) | inactive | inactive | inactive | inactive
CC(C)(C)c1cc(Cn2ccnc2)cc(C(C)(C)C)c1O | 3% | 4% | -2 | 85% (active) | inactive | inactive | inactive | inactive
Cc1nc(-c2ccc(-c3ccc(C(=O)Nc4ccc(C(C)C)c(OCCN(C)C)c4)cc3)c(C)c2)no1 | 45% | 49% | -2 | 99% (active) | inactive | inactive | inactive | inactive

Structure (SMILES) | growth inhibition [1] | inhibition [2] | inhibition [3] [%] | growth inhibition [4] | outcome [5] | outcome [6] | outcome [7] | outcome [8]
COc1cc2nc(NCC3CCN(C(=O)c4ccc(-c5ccc(C(=O)N(C)C)cc5C)cc4)CC3)nc(N)c2cc1OC | 34% | 2% | 1 | 101% (active) | inactive | inactive | inactive | inactive
CC(=O)Oc1c(C2C=CCCC2)c(OC(C)=O)c2ccccc2c1OC(C)=O (stereo not given) | 79% (active) | 10% | 7 | 95% (active) | inactive | inactive | inactive | inactive
CC(C)[C@@H](NC(=O)NC1CCC(CCN2[C@@H]3CC[C@H]2CC(OC(=O)C(CO)c2ccccc2)C3)CC1)C(O)(c1ccccc1)c1ccccc1 (stereo not given in full) | 56% (active) | 19% | 2 | 96% (active) | inactive | inactive | inactive | inactive
CC(C)(C)c1ccc(NC(=O)c2cccc(CN3CCCN(Cc4cccc(O)c4)CC3)c2)cc1 | 69% (active) | 97% (active) | 4 | 101% (active) | inactive | inactive | inactive | inactive
NC1CCN(Cc2cccc(-c3csc(-c4nc5ccccc5[nH]4)c3)c2)C1 (stereo not given) | 10% | 10% | 2 | 99% (active) | inactive | inactive | inactive | inactive
O=C(/C=C/c1ccc(Cl)c(Cl)c1)NCCCN1CCC(c2c[nH]c3ccccc23)CC1 | 5% | 48% | -4 | 90% (active) | inactive | inactive | inactive | inactive
OCC1CCCCN1Cc1cccc(-c2cccc(-c3nc4ccccc4[nH]3)c2)c1 (stereo not given) | 4% | 24% | 0 | 95% (active) | inactive | inactive | inactive | inactive
CCOc1ccc2c(NN=Cc3ccccn3)cc(C)nc2c1 | 1% | 19% | -3 | 98% (active) | inactive | inactive | inactive | inactive
Cc1cc(C)c2cc(CNCCCNc3nc4ccccc4[nH]3)[nH]c2c1 | -2% | 32% | 3 | 102% (active) | inactive | inactive | inactive | inactive
Cc1ccccc1C1CCN(c2ccc(C(=O)NC3CC3)cn2)CC1 | 95% (active) | 17% | -2 | 95% (active) | inactive | inactive | inactive | inactive
COc1ccc(-c2cccc(NC(=O)c3ccc(Cl)cc3)c2)cc1CN1CCC(O)CC1 | 43% | 51% (active) | 3 | 100% (active) | inactive | inactive | inactive | inactive
O=C(Nc1ccc(-c2cncc(NCCCN3CCCC3)c2)cc1)c1ccccc1 | 49% | -1% | -2 | 94% (active) | inactive | inactive | inactive | inactive
CN(C)CCC(O)(c1ccc(Br)cc1)c1cccnc1 (stereo not given) | 1% | 22% | 5 | 96% (active) | inactive | inactive | inactive | inactive
COc1ccc2nccc([C@@H](O)CN3CCC(NC(=O)c4[nH]c5ccccc5c4-c4ccccc4)CC3)c2c1 | 68% (active) | 18% | 0 | 96% (active) | inactive | inactive | inactive | inactive
CCCN(CCC)S(=O)(=O)c1ccc(C(=O)N2CCC(C(=O)OCC)CC2)cc1 | 41% | 26% | 1 | 98% (active) | inactive | inactive | inactive | inactive
CS(=O)(=O)c1ccc(CCNCc2ccc(-c3ccc(CN(C(=O)c4ccc(Cl)nc4)C4CCN(Cc5ccccc5)CC4)cc3)nc2)cc1 | 70% (active) | 24% | -2 | 93% (active) | inactive | inactive | inactive | inactive
Cc1cccc2[nH]c(-c3ccc(-c4ccc(CNCc5cnn(-c6ccccc6)n5)cc4)cc3)nc12 | 99% (active) | 35% | -4 | 101% (active) | inactive | inactive | inactive | inactive
O=C(/C=C/c1ccc(Cl)c(Cl)c1)NCCCCCN1CCCN(C(=O)Nc2cccc(Cl)c2)CC1 | 2% | 11% | 0 | 102% (active) | inactive | inactive | inactive | inactive
O=C(Nc1ccc(C(F)(F)F)cc1)c1ccc(S(=O)(=O)NCC2CCCN(CC3CCCCC3)C2)cc1 (stereo not given) | -6% | 44% | -7 | 93% (active) | inactive | inactive | inactive | inactive
CC(Oc1ccc(Cl)cc1)C(=O)NCCC1CCN(CCCCCNC(=O)/C=C/c2ccc(Cl)c(Cl)c2)CC1 (stereo not given) | 20% | 48% | -5 | 89% (active) | inactive | inactive | inactive | inactive
